# Source: PubChem BioAssay (NCI)
# This is part of a sample that, as a whole, favours compounds with a hit. Of some 83,000 tested, about 20% had one in any assay.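 Note: values are percent growth. 100 is the growth of untreated cells, values between 100 and 0 indicate rising inhibition; between -100 and 0 indicates cell death.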 A number with no mark means an inactive call. Active and inactive are the calls of the source. How the source made its calls: active means growth percent below 10; inactive means the rest.
# Tests used:
# Assay in all cases: NCI-60 one-dose screen, 48 h (100 = growth as untreated, 0 = no growth, -100 = all killed)
# Conditions in all cases: 10 µM unless noted
# [1] = system: HCT-15 colon
# [2] = system: HT29 colon
# [3] = system: SNB-75 CNS
# [4] = system: SNB-19 CNS
# [5] = system: U251 CNS
# [6] = system: PC-3 prostate
# [7] = system: SK-MEL-5 melanoma
# [8] = system: UACC-62 melanoma
# [9] = system: LOX IMVI melanoma
# [10] = system: SK-MEL-28 melanoma
# [11] = system: SK-MEL-2 melanoma
# [12] = system: EKVX NSCLC
# [13] = system: SN12C renal
# [14] = system: UO-31 renal
# [15] = system: TK-10 renal
# [16] = system: ACHN renal
# [17] = system: CAKI-1 renal
# [18] = system: A498 renal
# [19] = system: CCRF-CEM leukemia
# [20] = system: MOLT-4 leukemia
SMILES,growth [1],growth [2],growth [3],growth [4],growth [5],growth [6],growth [7],growth [8],growth [9],growth [10],growth [11],growth [12],growth [13],growth [14],growth [15],growth [16],growth [17],growth [18],growth [19],growth [20]
O=C1c2cc3c(cc2-c2c1c1cc(Cl)c(Cl)cc1c(=O)n2C[C@H](O)CO)OCO3,1.28% (active),-38.8% (active),-31.4% (active),-6.61% (active),-63.4% (active),5.35% (active),-84.8% (active),-66.8% (active),-70.9% (active),0.507% (active),-28.3% (active),14.2%,-22.2% (active),-61.3% (active),-28% (active),-47.2% (active),-0.657% (active),-73.3% (active),-5.01% (active),-24.8% (active)
Nc1nc2c(c3ncccc13)C(c1ccc(Cl)c(Cl)c1)Cc1ncccc1-2 (stereo not given),18.2%,6.39% (active),16.4%,32.1%,16.9%,19.5%,19.8%,26.6%,28%,49.2%,18.4%,44.5%,34.1%,36.9%,29.5%,30.2%,30.9%,,2.45% (active),5.36% (active)
c1ccc(-c2nc(N3CCOCC3)c3c4c(sc3n2)CCCCC4)nc1,59.5%,54.5%,45.9%,62.5%,59.9%,41.7%,23.4%,56.1%,83.2%,61.8%,61.7%,50.1%,69%,35.7%,45.1%,65.1%,46.2%,9.92% (active),79.9%,58.9%
O=C(CO[N+](=O)[O-])Nc1ccc(C(=O)/C=C/c2ccc3c(c2)OCO3)cc1,76.7%,30.1%,86.3%,104%,57.3%,61.4%,90.8%,96%,21.5%,104%,119%,99.7%,95.4%,77.1%,111%,99.2%,93%,,70%,99.7%
COc1cc(OC)c(/C=C/S(=O)(=O)Cc2ccc(OC)c(N)n2)c(OC)c1,7.7% (active),-9.76% (active),40.5%,35.8%,8.02% (active),26.8%,-31.2% (active),42.3%,9.35% (active),53.7%,8.32% (active),37.3%,24.3%,31.9%,33.7%,28.3%,25.5%,-1.72% (active),9.98% (active),2.56% (active)
C=C1CC[C@@H]2[C@](C)(COC(C)=O)[C@H](OC(C)=O)CC[C@@]2(C)[C@@H]1CC(Nc1ccc(S(=O)(=O)Nc2ccc(Cl)nn2)cc1)C1=CCOC1=O (stereo not given in full),-18.4% (active),-18.3% (active),25.2%,76%,-41.2% (active),38.4%,35.8%,-50% (active),-84.6% (active),6.66% (active),58.3%,87.3%,-27.6% (active),18.4%,69.8%,16.1%,31.8%,89%,-10.3% (active),0.401% (active)
Cn1c(=O)c2[nH]c(C(O)C(O)C(O)C(O)CO)nc2n(C)c1=O (stereo not given),106%,99.6%,92.6%,97.3%,100%,93.2%,104%,99.7%,102%,100%,104%,103%,107%,91.8%,103%,106%,102%,106%,105%,103%
CC(=O)C1=C(O)C=C2Oc3c(C(=O)/C=C/c4ccccc4)c(O)c(C)c(O)c3[C@]2(C)C1=O,25.3%,32.6%,87.1%,21.6%,7.84% (active),24.2%,10.1%,32.9%,41.4%,43.1%,-3.97% (active),36.7%,23.4%,30.7%,33.6%,48.2%,46.7%,,22.1%,32.6%
Cc1[nH]n(-c2ccccc2)c2nc3nncc3c(-c3ccc(Cl)cc3)c12,94.1%,79.7%,104%,100%,99.2%,73.1%,104%,91.5%,89%,104%,123%,97%,93.1%,96.6%,112%,104%,90.3%,102%,89.7%,101%
O=C(CN1CCN(c2cc3c(cc2F)c(=O)c(C(=O)O)cn3C2CC2)CC1)Nc1nc(-c2ccc(Cl)cc2)cs1,15.7%,10.4%,32.6%,22.5%,8.26% (active),17.7%,10.4%,20.1%,-42.4% (active),42.6%,21.9%,35.4%,15.8%,20.2%,26.7%,25.1%,30.4%,4.43% (active),23.8%,30.5%
COc1cc(C(=O)/C=C/c2c(C)n([O-])c3ccc(C)cc3[n+]2=O)cc(OC)c1OC,25.9%,25.3%,73.2%,108%,55.4%,64.8%,89%,54%,33%,72.1%,84.3%,50.8%,60%,-27.3% (active),26.6%,-40.9% (active),6.71% (active),95.3%,,-30.2% (active)
CCC(c1ccccc1)C(CC)c1ccc(O)c(O)c1 (stereo not given),91.2%,104%,86.4%,116%,96.6%,92.7%,88.3%,81.5%,87.9%,95.4%,94.3%,107%,91.9%,74.2%,106%,95.9%,101%,110%,,73.8%
CCN(CC)CCC(=O)c1ccc(OC)c2ccccc12,107%,109%,89.1%,87%,95.4%,102%,107%,90.6%,86.8%,122%,91.7%,94%,106%,62.3%,60.1%,105%,88.7%,124%,18.7%,29.1%
CSc1ccc(N=C=C(c2ccccc2)c2ccccc2)cc1,87.3%,87.3%,84.7%,91.7%,86.4%,84.6%,99.6%,83.1%,70.2%,99.2%,93.5%,96.6%,81.7%,83.5%,99.6%,92.9%,96.9%,81.8%,1.03% (active),34.7%
